What all share (assay): NCI-60 one-dose screen, 48 h (100 = growth as untreated, 0 = no growth, -100 = all killed)
Common to all, as to settings: 10 µM unless noted

For test [1], the system named is SR leukemia.
The subject of test [2] is RPMI-8226 leukemia.
The subject of test [3] is OVCAR-8 ovarian.
The test system of test [4] is OVCAR-5 ovarian.
Test [5] has as its system OVCAR-4 ovarian.
The test system of test [6] is SK-OV-3 ovarian.
In test [7] the test system is IGROV1 ovarian.
Test [8] deals with OVCAR-3 ovarian.
Test [9] relates to HS 578T breast.
Test [10] concerns NCI/ADR-RES ovarian.
The subject of test [11] is T-47D breast.
The subject of test [12] is BT-549 breast.
Test [13] deals with MDA-MB-435 melanoma.
In test [14] the test system is MCF7 breast.
For test [15], the system named is HCT-116 colon.
Test [16] concerns HCC-2998 colon.
In test [17] the test system is KM12 colon.
Test [18] relates to SW-620 colon.

Growth data for 17 molecules are collected here from PubChem BioAssay (NCI).

About 83,000 compounds went through this panel and 20% of them were active in at least one assay; those are over-represented in the sample as a whole.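 For each line, cells grew in 96-well plates with the test compound present at a single concentration for 48 hours.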 Values without a mark were called inactive. Active and inactive are the calls of the source. Rule for the calls: active = growth percent below 10; inactive = the rest.

As for `COc1cc(C#Cc2ccc(=O)oc2C#Cc2ccccc2)cc(OC)c1OC`, the growth in [1] was 3.75% (active); in [2] it was 49.2%; in [3], 89.4%; in test [4] it was 75.8%; in test [5] it was 96.9%; in test [6], 101%. For the same molecule, the growth in test [7] is 67.4%; in [8], 29.9%; in [9], 84.8%; in [10], 89.7%; in test [11], 27.6%; in [12] it was 57.6%. The growth was 96% in test [13]; 44.6% in test [14]; -32.2% (active) in test [15]; 29.1% in test [16]; 82.7% in test [17].
Regarding `O=C(N/N=C/c1ccc(O)cc1O)c1ccc(Nc2ccnc(C(F)(F)F)c2)cc1`, the growth in [1] is 91.8%; in test [2], 59.2%; in test [3], 48.2%; in test [4], 53.2%; in test [5], 38.6%; in [6], 38.9%. The growth in test [7] is 77.1%; in test [8], 61.6%; in test [9], 86.4%; in [10] it was 64.2%; in test [11] it was 4.87% (active); in test [13] it was 44.7%. The growth in test [18] was 49.3%; in test [14], 25.5%; in [15], 27.5%; in test [16], 64.7%; in [17], 57.2%.
Regarding `O=C1NC(=Nc2ccc(O)cc2)S/C1=C\c1cccs1`, the growth was 11.6% in [1]; 2.94% (active) in test [2]; 48.5% in test [3]; 84.5% in test [4]; 48.8% in [5]; 62.6% in test [6]. Besides, the growth is 38.5% in [7]; 8.01% (active) in test [8]; 32.6% in [9]; 32.1% in test [10]; 32.5% in test [11]; -24.7% (active) in test [13]. For the same molecule, the growth was 27.2% in test [18]; 11.8% in test [14]; 32.9% in [15]; 59% in [16]; 13.9% in [17].
For `O=C(OC[C@@H]1CO1)c1cccc2c(=O)c3ccccc3[nH]c12`, the growth in test [1] was 9.87% (active); in test [2], -11.7% (active); in test [3] it was -56% (active); in [4], -21.4% (active); in [5], -27% (active); in [6], -38.5% (active). The growth was -13.7% (active) in [7]; -25.7% (active) in test [8]; -21.5% (active) in test [9]; -16.3% (active) in test [10]; -9.67% (active) in [11]; -31.6% (active) in test [12]. Also, the growth was -81.7% (active) in test [13]; 0.0356% (active) in test [14]; 2.66% (active) in test [15]; -66.2% (active) in test [16]; -65.5% (active) in test [17].
For the molecule `Cc1cc2nc(-c3c(-c4ccc(F)cc4)nc4sccn34)[nH]c2cc1C`, the growth was 83.2% in [1]; 87.9% in test [2]; 96% in test [3]; 111% in [4]; 94.7% in [5]; 94.9% in test [6]. The growth was 95.9% in test [7]; 102% in [8]; 103% in test [9]; 91.6% in [10]; 85.7% in [11]; 109% in test [12]. The growth is 103% in test [13]; 91.6% in [14]; 103% in test [15]; 106% in test [16]; 96.7% in test [17].
Turning to `O=C(/C=C/c1cccc(Cl)c1)c1cccc(OCCCCOc2cccc(C(=O)/C=C/c3cccc(Cl)c3)c2)c1`, the growth in test [1] was 39.5%; in test [2], -26.8% (active); in [3], 97.3%; in test [4], 109%; in test [5] it was 93.3%; in test [6], 113%. Besides, the growth in [7] is 88.9%; in test [8] it was 91.9%; in [9], 95.8%; in [10], 99.7%; in [11], 75.8%; in test [13] it was 70.9%. Besides, the growth in test [18] is 75.1%; in [14] it was 12.6%; in [15], -13.7% (active); in test [16], 85.5%; in test [17], 70.5%.
`COc1ccc2[nH]cc(-c3nc(-c4cn(C)c5ccncc45)cs3)c2c1`: the growth in test [1] was -11.2% (active); in [2], -40.3% (active); in test [3], -9.37% (active); in [4], 103%; in [5], 24.1%; in [6], 112%. In addition, the growth in test [7] is -38.5% (active); in test [8] it was 117%; in [9] it was 101%; in [10] it was 62.1%; in [11] it was 92.1%; in test [12], 85.1%. Also, the growth was 64.7% in test [13]; -39.4% (active) in test [14]; -83.8% (active) in test [15]; -38.9% (active) in [16]; -31.8% (active) in test [17].
As for `Cn1c(=O)c2c(c3ccccc31)OC(N)=C(C#N)C21C(=O)c2ccccc2C1=O`, the growth in [1] was 105%; in test [2], 94.8%; in test [3], 97.5%; in [4] it was 98%; in test [5], 92.4%; in test [6], 90.8%. The growth was 92.4% in test [7]; 98.7% in [8]; 81.5% in test [9]; 103% in test [10]; 96.3% in test [11]; 87.2% in test [12]. The growth in test [13] is 98.4%; in [14], 90%; in test [15], 92.2%; in [16], 101%; in test [17], 95.2%.
Consider `O=C1OCC2=C1C(c1cccc(C(F)(F)F)c1)c1cc3c(cc1N2CCO)OCO3` (centres undefined), for which the growth in [1] is 15.7%; in [2], 21%; in test [3], 23.3%; in test [4] it was 55%; in [5] it was 58.1%; in test [6], 27.9%. The growth in test [7] was 37.2%; in test [8], -5.02% (active); in [9], 31.4%; in test [10], 25%; in test [11], 28%; in [12], 55%. The growth was -44.1% (active) in [13]; 20.9% in test [14]; 21.4% in [15]; 69.9% in test [16]; 24.9% in test [17].
Take `Clc1nccc2c(-c3csc(-c4c[nH]c5ccccc45)n3)c[nH]c12`: the growth in [1] was 11.3%; in [2], 51.4%; in test [3], 56.5%; in test [4] it was 107%; in [5], 68.9%; in test [6] it was 58.8%. The growth in test [7] was 68.6%; in test [8], 68.6%; in test [9], 45.2%; in test [10] it was 53.1%; in test [11], 37%; in test [12], 65.7%. For the same molecule, the growth in test [13] was 53.9%; in test [14], 49.6%; in test [15] it was 39.7%; in test [16], 63.7%; in test [17] it was 47.5%.
Turning to `CN1CCN(Cc2ccc(NC(=O)c3cncc(C#Cc4cnn5ccccc45)c3)cc2C(F)(F)F)CC1`, the growth in test [1] was -21.2% (active); in [2], -17.5% (active); in test [3], 9.77% (active); in [4] it was 4.3% (active); in test [5], -2.15% (active); in test [6], 15.5%. In addition, the growth in test [7] is 3.17% (active); in [8], 0.315% (active); in test [9], -15.4% (active); in [10] it was -6.37% (active); in test [11] it was 35.5%; in test [13], 6.02% (active). The growth in test [18] is -14.3% (active); in test [14], 0.711% (active); in test [15], 4.92% (active); in test [16] it was -19.1% (active); in test [17] it was 0.221% (active).
For the molecule `CCCCCSB(SCCCCC)c1ccccc1`, the growth in test [1] was 98.5%; in test [2] it was 100%; in test [3], 97%; in [4] it was 101%; in test [5], 100%; in test [6], 104%. Besides, the growth in test [7] is 97.1%; in [8], 109%; in test [9] it was 109%; in [10], 98.4%; in [11], 94.3%; in test [13] it was 103%. Further, the growth is 100% in test [18]; 104% in test [14]; 106% in test [15]; 88.7% in test [16]; 107% in [17].
In the case of `Nc1c(C(=O)Nc2ccccn2)sc2nc3c(cc12)C(O)CCC3` (centres undefined), the growth in test [1] was 14.4%; in test [2] it was 2.23% (active); in [3] it was 36.5%; in test [4], 46.7%; in test [5], 59.4%; in test [6], 17.4%. The growth is 47.9% in test [7]; -19.1% (active) in [8]; 6.09% (active) in [9]; 17.7% in [10]; 15% in [11]; 58.2% in test [12]. Besides, the growth was -44.6% (active) in test [13]; 13.2% in [14]; 30.5% in [15]; 70.7% in test [16]; 18.3% in test [17].
Turning to `Cc1cc(C(=O)Nc2cc(Nc3ncccc3-c3ncnc4nc[nH]c34)ccc2F)cc(C(F)(F)F)c1`, the growth in test [1] was 51.3%; in [2], 53.8%; in test [3], 57.2%; in [4], 33.3%; in test [5], 47.7%; in [6], 87.2%. Besides, the growth in test [7] was 103%; in test [8], 68%; in test [9] it was 38.1%; in [10], 52.1%; in test [11], 64.8%; in test [12], 91.3%. Moreover, the growth is 26.2% in [13]; 66.9% in [14]; 19.1% in test [15]; 30.6% in test [16]; 49.5% in [17].
As to `CCCCCn1sc(=O)n(Cc2ccc(CNC(=O)OCc3ccc4c(Cl)cc(Cl)c(O)c4n3)cc2)c1=O`, the growth in test [1] is 64.3%; in test [2], 60.6%; in test [3], 42.3%; in test [4] it was 90%; in [5], 66.4%; in test [6] it was 96%. Besides, the growth in test [7] was 53.5%; in test [8], 69.8%; in [9] it was 70.9%; in [10], 9.85% (active); in [11], 60.8%; in test [12], 71.1%. The growth in test [13] is 68%; in test [14], 69.5%; in [15], 44.6%; in test [16], 95.2%; in test [17] it was 57.5%.
As for `CCCCCCC(CCCC)COC(=O)c1ccc(Cl)cc1` (centres undefined), the growth in test [1] was 99.1%; in test [2], 108%; in test [3], 109%; in test [4] it was 115%; in [5], 99.4%; in test [6], 107%. The growth in test [7] is 111%; in [8] it was 114%; in test [9], 109%; in [10], 115%; in test [11], 103%; in test [12] it was 107%. Also, the growth in test [13] was 107%; in test [14], 101%; in test [15], 104%; in [16], 121%; in [17], 108%.
In the case of `O=C(N=Nc1c(O)[nH]c2ccccc12)Nc1ccc(Cl)cc1`, the growth in [1] was 79.1%; in [2], 56.1%; in test [3] it was 102%; in test [4] it was 86%; in [5], 98.2%; in test [6], 96.5%. Also, the growth was 80.2% in [7]; 97.5% in [8]; 95.1% in test [9]; 110% in test [10]; 87.2% in test [11]; 103% in test [12]. Besides, the growth in test [13] was 95.5%; in [14] it was 76.3%; in test [15], 94.4%; in test [16], 99%; in [17] it was 81.1%.
